The target in test [1] is T1, Inhibitor of nuclear factor kappa-B kinase subunit alpha (Homo sapiens) (UniProt O15111).
T1 sequence (whole entry): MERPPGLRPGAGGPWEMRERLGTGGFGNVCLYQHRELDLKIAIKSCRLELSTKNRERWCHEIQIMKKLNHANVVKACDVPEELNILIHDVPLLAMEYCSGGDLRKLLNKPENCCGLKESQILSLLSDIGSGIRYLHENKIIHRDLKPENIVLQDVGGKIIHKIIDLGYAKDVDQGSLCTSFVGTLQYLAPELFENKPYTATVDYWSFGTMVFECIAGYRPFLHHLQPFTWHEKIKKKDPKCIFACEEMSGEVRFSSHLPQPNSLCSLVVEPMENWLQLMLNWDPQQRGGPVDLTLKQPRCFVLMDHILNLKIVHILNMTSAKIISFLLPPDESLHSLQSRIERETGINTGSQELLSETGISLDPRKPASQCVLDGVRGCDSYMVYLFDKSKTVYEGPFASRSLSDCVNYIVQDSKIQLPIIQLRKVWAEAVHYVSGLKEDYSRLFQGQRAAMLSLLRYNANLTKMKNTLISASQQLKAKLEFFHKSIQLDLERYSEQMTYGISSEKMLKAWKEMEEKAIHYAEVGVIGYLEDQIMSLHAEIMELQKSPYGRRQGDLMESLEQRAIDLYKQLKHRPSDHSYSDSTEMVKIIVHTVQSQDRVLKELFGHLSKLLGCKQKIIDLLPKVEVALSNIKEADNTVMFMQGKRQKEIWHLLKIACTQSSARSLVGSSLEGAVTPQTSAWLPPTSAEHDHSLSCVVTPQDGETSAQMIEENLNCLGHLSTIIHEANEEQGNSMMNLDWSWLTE
The note with it: at 1 µM.

The target of test [2] is T1, Inhibitor of nuclear factor kappa-B kinase subunit alpha (Homo sapiens). The note with it: at 10 µM.
Test [3] concerns the target T2, Inhibitor of nuclear factor kappa-B kinase subunit beta (Homo sapiens) (UniProt O14920).
T2 sequence (whole entry): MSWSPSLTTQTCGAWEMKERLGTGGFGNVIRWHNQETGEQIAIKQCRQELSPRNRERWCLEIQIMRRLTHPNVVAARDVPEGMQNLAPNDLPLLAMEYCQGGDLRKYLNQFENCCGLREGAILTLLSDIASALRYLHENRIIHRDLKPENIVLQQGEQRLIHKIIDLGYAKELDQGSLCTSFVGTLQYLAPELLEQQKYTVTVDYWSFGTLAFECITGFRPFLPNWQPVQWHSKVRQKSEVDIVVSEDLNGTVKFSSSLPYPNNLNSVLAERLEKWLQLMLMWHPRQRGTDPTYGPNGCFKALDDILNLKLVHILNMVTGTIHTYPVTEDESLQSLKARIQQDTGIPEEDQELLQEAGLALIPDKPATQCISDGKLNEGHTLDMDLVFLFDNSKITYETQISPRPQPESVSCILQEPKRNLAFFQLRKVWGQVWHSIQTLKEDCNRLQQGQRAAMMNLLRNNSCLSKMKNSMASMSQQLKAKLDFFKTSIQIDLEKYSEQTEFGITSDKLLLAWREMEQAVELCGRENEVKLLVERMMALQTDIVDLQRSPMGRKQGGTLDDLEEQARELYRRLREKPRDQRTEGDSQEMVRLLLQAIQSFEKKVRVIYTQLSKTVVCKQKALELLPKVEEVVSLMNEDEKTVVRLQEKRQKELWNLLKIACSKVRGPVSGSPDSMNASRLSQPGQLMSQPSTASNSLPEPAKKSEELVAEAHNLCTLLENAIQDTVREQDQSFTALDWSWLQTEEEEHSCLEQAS
The note with it: at 10 µM.

In test [4] the target is Interleukin-1 receptor-associated kinase 1 (Homo sapiens) (UniProt P51617). The conditions noted are these: at 10 µM.
Sequence of Interleukin-1 receptor-associated kinase 1 (Homo sapiens) (P51617 whole entry, looked up): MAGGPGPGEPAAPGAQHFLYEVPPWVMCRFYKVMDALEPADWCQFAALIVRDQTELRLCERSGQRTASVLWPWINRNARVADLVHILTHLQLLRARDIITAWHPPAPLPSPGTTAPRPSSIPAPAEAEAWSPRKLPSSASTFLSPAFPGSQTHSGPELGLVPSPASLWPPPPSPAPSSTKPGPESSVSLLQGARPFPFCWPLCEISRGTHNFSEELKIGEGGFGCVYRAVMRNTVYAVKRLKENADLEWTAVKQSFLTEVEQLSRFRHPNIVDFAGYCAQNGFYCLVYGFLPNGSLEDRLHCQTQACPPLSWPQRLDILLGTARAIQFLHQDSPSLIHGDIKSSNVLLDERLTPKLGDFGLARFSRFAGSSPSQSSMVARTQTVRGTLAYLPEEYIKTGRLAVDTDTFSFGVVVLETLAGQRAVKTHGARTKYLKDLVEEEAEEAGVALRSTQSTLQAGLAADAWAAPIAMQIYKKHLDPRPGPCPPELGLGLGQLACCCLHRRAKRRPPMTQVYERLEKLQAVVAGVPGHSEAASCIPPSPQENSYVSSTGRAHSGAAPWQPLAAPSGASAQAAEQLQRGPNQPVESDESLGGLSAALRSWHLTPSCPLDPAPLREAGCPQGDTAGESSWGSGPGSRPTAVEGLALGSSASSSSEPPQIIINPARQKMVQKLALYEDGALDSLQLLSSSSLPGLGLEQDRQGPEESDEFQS
Test [5] deals with T3, Tyrosine-protein kinase ITK/TSK (Homo sapiens) (UniProt Q08881).
T3 sequence (whole entry): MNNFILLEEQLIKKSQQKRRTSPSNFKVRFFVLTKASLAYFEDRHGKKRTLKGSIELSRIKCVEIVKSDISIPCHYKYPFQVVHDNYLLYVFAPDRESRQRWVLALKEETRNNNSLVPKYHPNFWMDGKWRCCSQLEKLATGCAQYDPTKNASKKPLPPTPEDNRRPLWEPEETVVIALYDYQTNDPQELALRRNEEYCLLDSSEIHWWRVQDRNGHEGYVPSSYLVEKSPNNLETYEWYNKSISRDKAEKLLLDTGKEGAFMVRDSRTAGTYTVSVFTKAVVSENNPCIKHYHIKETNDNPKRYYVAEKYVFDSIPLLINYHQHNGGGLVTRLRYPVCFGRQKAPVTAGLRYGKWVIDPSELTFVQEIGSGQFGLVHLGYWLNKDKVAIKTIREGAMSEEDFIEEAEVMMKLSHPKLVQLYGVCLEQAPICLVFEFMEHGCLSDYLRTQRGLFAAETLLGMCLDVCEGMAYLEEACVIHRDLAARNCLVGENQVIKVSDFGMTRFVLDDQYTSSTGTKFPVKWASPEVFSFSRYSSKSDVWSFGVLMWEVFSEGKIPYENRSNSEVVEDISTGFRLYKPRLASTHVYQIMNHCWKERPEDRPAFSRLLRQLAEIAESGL
The note with it: at 10 µM.

Test [6] has as its target Tyrosine-protein kinase JAK2 (Homo sapiens) (UniProt O60674). The note with it: at 10 µM.
In test [7] the target is T4, Tyrosine-protein kinase JAK3 (Homo sapiens) (UniProt P52333).
T4 sequence (whole entry): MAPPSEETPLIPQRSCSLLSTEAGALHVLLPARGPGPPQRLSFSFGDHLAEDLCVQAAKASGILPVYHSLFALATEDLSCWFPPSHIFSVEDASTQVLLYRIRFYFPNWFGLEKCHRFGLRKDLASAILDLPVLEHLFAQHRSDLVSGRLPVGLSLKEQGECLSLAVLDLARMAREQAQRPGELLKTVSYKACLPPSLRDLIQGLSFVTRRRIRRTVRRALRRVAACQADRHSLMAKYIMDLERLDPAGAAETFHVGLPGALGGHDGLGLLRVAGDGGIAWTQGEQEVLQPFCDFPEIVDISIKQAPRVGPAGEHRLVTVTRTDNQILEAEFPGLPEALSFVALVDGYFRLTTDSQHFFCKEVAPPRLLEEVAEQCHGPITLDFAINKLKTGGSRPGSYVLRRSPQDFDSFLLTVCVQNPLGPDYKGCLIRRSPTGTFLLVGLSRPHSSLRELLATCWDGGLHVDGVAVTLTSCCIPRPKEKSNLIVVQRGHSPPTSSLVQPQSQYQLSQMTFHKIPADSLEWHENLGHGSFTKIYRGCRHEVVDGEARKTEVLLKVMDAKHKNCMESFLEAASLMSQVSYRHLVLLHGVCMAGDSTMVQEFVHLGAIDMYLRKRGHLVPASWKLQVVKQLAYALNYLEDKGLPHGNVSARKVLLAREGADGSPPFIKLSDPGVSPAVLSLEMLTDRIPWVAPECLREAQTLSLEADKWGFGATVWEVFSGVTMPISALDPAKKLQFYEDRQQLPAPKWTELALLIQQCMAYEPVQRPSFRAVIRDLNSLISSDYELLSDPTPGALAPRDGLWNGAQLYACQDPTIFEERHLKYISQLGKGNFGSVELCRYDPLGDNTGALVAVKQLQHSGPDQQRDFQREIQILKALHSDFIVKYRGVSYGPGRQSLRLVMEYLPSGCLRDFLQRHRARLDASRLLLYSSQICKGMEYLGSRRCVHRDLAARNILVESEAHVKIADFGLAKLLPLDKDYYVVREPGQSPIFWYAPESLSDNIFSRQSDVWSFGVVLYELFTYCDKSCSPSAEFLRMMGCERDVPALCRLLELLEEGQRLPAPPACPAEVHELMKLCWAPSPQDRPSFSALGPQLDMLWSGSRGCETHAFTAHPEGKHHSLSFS
The note with it: at 1 µM.

The target of test [8] is T4, Tyrosine-protein kinase JAK3 (Homo sapiens). The note with it: at 10 µM.
The target in test [9] is Insulin receptor (Homo sapiens) (UniProt P06213). The note with it: at 1 µM.
Sequence of Insulin receptor (Homo sapiens) (P06213 28-758 limits assumed): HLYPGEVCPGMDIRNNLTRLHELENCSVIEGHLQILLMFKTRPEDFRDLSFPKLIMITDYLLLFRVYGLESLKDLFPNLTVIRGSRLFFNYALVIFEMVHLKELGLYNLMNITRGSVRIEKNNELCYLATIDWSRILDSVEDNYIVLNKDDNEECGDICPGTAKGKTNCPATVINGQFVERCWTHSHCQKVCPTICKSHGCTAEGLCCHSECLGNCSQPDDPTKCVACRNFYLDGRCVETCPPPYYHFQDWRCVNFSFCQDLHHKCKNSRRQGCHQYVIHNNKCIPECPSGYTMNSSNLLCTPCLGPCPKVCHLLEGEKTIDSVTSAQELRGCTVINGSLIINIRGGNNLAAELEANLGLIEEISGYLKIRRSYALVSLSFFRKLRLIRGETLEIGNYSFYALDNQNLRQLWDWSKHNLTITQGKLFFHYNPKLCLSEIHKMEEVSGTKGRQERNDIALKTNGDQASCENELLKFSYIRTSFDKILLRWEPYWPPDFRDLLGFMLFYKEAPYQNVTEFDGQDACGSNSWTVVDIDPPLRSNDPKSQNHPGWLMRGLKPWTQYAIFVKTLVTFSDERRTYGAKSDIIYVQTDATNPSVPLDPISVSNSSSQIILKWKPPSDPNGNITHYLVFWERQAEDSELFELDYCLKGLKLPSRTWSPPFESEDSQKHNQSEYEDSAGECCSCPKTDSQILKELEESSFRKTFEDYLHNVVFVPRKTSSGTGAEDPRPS
Sequence of Insulin receptor (Homo sapiens) (P06213 763-1382 limits assumed): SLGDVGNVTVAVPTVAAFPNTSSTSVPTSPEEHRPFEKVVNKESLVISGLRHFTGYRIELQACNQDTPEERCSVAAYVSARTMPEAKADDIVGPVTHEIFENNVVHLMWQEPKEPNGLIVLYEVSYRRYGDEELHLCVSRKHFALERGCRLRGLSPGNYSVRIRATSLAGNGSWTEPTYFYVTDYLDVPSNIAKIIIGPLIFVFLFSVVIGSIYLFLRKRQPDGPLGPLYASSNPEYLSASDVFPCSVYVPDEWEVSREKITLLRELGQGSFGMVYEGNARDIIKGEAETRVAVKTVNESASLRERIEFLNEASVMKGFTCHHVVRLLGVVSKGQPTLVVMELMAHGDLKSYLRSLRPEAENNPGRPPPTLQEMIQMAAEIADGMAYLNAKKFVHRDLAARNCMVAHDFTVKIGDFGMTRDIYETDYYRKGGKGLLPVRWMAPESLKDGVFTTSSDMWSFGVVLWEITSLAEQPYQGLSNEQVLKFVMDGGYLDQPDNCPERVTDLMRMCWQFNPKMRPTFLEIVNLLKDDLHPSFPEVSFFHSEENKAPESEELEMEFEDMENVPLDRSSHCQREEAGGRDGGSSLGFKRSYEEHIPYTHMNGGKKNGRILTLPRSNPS
Test [10] has the same target. The note with it: at 10 µM.
The target is the same in test [11]. The conditions noted are these: at 1 µM. This is another data set of the same source.
Test [12] has the same target. The conditions noted are these: at 10 µM. This is another data set of the same source.
The target in test [13] is Interleukin-1 receptor-associated kinase 1 (Homo sapiens) (UniProt P51617). The conditions noted are these: at 1 µM.
Test [14] concerns the target T5, Interleukin-1 receptor-associated kinase 4 (Homo sapiens) (UniProt Q9NWZ3).
T5 sequence (whole entry): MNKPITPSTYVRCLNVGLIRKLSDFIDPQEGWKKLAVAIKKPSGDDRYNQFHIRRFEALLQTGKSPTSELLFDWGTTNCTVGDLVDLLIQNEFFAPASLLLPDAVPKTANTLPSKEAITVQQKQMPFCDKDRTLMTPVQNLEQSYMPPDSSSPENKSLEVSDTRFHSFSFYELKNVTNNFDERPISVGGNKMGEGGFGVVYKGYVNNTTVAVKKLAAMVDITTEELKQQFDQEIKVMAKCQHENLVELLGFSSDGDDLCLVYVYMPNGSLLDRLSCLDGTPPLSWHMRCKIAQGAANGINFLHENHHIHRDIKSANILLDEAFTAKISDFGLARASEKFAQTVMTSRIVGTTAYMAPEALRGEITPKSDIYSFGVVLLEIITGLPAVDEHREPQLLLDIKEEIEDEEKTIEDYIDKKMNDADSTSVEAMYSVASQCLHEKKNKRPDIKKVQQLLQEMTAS
The note with it: at 1 µM.

The target of test [15] is T5, Interleukin-1 receptor-associated kinase 4 (Homo sapiens). The conditions noted are these: at 10 µM.
Test [16] deals with Insulin receptor-related protein (Homo sapiens) (UniProt P14616). The note with it: at 1 µM.
Sequence of Insulin receptor-related protein (Homo sapiens) (P14616 27-742 limits assumed): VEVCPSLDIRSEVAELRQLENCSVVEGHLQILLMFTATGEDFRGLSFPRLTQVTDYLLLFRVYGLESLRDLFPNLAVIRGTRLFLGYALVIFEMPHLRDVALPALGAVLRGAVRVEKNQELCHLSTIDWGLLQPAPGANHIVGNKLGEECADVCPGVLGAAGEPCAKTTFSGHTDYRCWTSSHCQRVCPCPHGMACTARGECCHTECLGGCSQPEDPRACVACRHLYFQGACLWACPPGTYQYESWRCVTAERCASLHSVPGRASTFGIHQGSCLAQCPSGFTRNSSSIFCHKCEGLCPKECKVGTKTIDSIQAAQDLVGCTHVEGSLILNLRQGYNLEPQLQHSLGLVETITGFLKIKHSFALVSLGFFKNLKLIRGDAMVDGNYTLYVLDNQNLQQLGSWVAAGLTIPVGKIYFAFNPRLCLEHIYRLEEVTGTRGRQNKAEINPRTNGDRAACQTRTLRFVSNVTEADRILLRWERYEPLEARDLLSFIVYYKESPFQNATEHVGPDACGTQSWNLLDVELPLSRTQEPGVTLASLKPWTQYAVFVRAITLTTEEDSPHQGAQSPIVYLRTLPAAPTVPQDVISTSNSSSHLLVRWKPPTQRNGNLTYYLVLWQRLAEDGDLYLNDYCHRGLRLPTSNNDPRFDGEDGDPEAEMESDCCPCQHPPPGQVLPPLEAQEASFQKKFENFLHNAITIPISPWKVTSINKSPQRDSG
Sequence of Insulin receptor-related protein (Homo sapiens) (P14616 747-1297 limits assumed): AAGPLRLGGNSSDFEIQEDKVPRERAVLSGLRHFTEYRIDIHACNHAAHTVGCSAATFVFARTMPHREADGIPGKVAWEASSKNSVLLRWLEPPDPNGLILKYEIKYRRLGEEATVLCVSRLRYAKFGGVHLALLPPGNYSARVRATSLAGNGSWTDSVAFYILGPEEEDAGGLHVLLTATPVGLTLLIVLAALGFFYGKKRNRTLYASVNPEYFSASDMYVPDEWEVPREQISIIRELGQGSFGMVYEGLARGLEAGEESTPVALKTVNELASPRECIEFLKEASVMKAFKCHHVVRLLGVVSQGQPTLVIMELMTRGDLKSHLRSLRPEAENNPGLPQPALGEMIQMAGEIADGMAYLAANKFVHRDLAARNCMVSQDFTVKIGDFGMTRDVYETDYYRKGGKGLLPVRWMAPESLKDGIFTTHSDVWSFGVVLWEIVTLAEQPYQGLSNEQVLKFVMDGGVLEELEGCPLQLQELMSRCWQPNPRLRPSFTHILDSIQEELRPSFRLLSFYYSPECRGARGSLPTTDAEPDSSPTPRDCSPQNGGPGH
Test [17] has the same target. The conditions noted are these: at 10 µM.
Test [18] concerns the target T3, Tyrosine-protein kinase ITK/TSK (Homo sapiens). The note with it: at 1 µM.
Test [19] addresses T2, Inhibitor of nuclear factor kappa-B kinase subunit beta (Homo sapiens). The note with it: at 1 µM.
Test [20] addresses Tyrosine-protein kinase JAK2 (Homo sapiens) (UniProt O60674). The conditions noted are these: at 1 µM.

Sequence of Tyrosine-protein kinase JAK2 (Homo sapiens) (O60674 whole entry): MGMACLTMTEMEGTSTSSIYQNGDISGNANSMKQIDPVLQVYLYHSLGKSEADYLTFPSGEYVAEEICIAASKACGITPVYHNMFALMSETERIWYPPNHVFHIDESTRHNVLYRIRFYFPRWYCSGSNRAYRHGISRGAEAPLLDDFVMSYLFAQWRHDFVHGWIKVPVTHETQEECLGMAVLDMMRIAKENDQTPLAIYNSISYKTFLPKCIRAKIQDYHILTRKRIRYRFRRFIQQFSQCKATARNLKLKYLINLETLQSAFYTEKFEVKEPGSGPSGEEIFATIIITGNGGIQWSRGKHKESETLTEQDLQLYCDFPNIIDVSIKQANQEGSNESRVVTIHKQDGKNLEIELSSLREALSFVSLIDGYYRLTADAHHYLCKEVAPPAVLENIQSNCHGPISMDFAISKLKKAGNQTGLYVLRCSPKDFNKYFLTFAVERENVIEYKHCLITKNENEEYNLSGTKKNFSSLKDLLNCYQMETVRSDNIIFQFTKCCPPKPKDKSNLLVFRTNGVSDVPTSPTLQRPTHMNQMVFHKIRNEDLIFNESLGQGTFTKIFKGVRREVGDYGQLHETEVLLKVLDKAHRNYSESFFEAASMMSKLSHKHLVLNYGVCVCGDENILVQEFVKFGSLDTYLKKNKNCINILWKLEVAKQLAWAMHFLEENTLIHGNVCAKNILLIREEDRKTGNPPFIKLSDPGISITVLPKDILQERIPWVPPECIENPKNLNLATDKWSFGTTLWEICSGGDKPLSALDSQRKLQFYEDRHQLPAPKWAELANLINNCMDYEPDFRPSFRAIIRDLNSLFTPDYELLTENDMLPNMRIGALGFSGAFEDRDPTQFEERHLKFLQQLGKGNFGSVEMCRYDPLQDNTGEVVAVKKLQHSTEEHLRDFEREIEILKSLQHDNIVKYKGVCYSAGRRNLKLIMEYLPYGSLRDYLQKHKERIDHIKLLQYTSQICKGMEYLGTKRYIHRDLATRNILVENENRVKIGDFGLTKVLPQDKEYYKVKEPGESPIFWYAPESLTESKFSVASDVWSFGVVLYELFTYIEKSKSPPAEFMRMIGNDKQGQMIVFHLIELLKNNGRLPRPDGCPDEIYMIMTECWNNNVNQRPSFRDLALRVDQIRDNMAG

What is called residual activity is the signal under treatment as a percentage of the control signal. Turning to `COc1ccc2c(c1)/C(=C/c1cnc[nH]1)C(=O)N2`, the residual activity in test [1] is 74%; in [2] it was 23%; in [3] it was 59%; in test [4], 37%; in test [5], 42%; in test [6], 29%. Besides, the residual activity in test [7] amounted to 48%; in test [8], 10%.
As for `COc1cc(OC)c(/C=C2\C(=O)Nc3ccccc32)c(OC)c1`, the residual activity in test [9] was determined as 82%; in test [10], 86%; in [11], 98%; in [12], 91%; in test [13] it was 100%; in test [4], 103%. Further, the residual activity was 81% in test [14]; 75% in test [15]; 101% in [16]; 98% in test [17]; 101% in test [18]; 93% in test [5]. Besides, the residual activity in test [6] came out at 94%; in test [7], 105%; in [8] it was 100%.
`COC(=O)[C@@]1(O)C[C@H]2O[C@]1(C)n1c3ccccc3c3c4c(c5c6ccccc6n2c5c31)C(=O)NC4`: the residual activity in test [1] was 2%; in test [2], 3%; in test [19], 17%; in [3], 3%; in [9], 42%; in [10], 20%. Moreover, the residual activity in test [11] was 7%; in test [12] it was 0%; in [13], 1%; in test [4], 0%; in test [14], -2%; in test [15], 0%. Also, the residual activity in test [16] was 6%; in [17] it was 1%; in test [18], 15%; in [5], 1%; in [20], 2%; in [6] it was -1%. For the same compound, the residual activity in test [7] and in test [8] was 0% each time.
For `CC(C)(C)c1cc(C=C(C#N)C#N)cc(Br)c1O`, the residual activity was 101% in test [1]; 99% in test [2]; 98% in test [19]; 99% in test [3]; 122% in test [9]; 108% in test [10]. For the same compound, the residual activity worked out at 109% in test [11]; 105% in test [12]; 117% in test [13]; 107% in test [4]; 112% in test [14]; 105% in [16]. Moreover, the residual activity in test [17] came to 102%; in test [18], 105%; in [5] it was 104%; in test [20], 110%; in test [6], 113%; in test [7], 105%.

The values are drawn from ChEMBL document CHEMBL2218924, “A broad activity screen in support of a chemogenomic map for kinase signalling research and drug discovery” (Biochem J, 2013).
